These compounds were tested against T1, Aspartate--tRNA(Asp/Asn) ligase (Mycobacterium tuberculosis (strain ATCC 25618 / H37Rv)) (UniProt P9WFW3) (assay: Assay for Asp RNA synthetase-1 from Mycobacterium tuberculosis). Settings: 30 µM.
T1 sequence (whole entry): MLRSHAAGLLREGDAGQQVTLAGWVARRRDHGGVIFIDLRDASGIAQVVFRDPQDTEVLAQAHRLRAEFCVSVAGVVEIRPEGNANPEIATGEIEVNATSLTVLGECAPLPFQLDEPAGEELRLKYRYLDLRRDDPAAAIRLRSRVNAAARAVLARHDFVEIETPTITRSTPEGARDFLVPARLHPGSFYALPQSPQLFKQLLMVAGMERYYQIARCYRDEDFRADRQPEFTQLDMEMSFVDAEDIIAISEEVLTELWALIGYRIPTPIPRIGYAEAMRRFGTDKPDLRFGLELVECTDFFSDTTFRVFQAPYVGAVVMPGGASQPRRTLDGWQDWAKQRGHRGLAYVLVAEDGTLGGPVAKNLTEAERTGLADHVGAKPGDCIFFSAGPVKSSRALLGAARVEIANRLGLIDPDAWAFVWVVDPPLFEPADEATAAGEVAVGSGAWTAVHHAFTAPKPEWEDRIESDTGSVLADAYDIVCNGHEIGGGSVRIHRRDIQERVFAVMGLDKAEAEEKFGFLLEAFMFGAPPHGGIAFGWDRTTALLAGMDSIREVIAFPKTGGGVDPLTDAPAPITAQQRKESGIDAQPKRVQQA
Format: functional
Parameters: scale not given: direction of the effect not stated beside the values

| Compound | Percent Effect [%] |
| --- | --- |
| CC(C)CNC(=O)Nc1ccc(CN2CCOC2=O)cc1 | 1.75 |
| CN(C)c1cc(C(=O)N2CCN(S(C)(=O)=O)CC2)ccn1 | -0.122 |
| CCc1nc(CN(C)C2CCN(CCNS(=O)(=O)CC)C2)no1 (stereo not given) | 5.16 |
| CN(C(=O)NCc1ccncc1)C1CCN(c2ccccc2)C1=O (stereo not given) | -3.08 |
| FC(F)(F)Cc1noc(CN2CCCC2c2noc(C3CC3)n2)n1 (stereo not given) | 8.91 |
| O=C(c1ccc(C2CCCO2)s1)N1CCN(c2ccccc2F)CC1 (stereo not given) | 1.1 |
| CCC1=N[C@@]2(CC[C@@H]3CN(C(=O)Nc4ccc(F)cc4)C[C@@H]32)C(=O)N1 | 0.408 |
| c1cnn(C2CN(Cc3nc(-c4ccsc4)no3)C2)c1 | -1.81 |
| CN(C)C(=O)c1ccc2c(c1)N(C)C(CC(=O)NC(C)(C)CO)CO2 (stereo not given) | 1.87 |
| Cc1nnc(NCC2(c3ccccc3)CC2)c(C#N)c1C | 1.73 |
| CCCS(=O)(=O)N1CCC2(CN(c3ccsc3)C(=O)CN2C)C1 (stereo not given) | -3.98 |
| CN(C)C(=O)C1CCCN1CCCNC(=O)c1ccccc1F (stereo not given) | 7.07 |
| Cc1ccoc1C(=O)N1CC[C@H]2O[C@@H](C)C[C@H]2C1 | -2.48 |
| O=C(NC1CC1)c1cc(NC(=O)N2CCCC(O)C2)ccc1Cl (stereo not given) | -0.137 |
| CCCC(C)C(=O)NCc1cn2cc(Br)ccc2n1 (stereo not given) | 1.41 |
| Cc1nccn1-c1nccnc1C1CCN(Cc2ccc(F)cc2)CC1 | -0.338 |
| CC(C)n1ccnc1CN1CCCN(C(=O)c2cc(Cl)c[nH]2)CC1 | 3.35 |
| CCc1cnc2c(c1Nc1ccncc1)c(=O)n(C)c(=O)n2C | 0.918 |
| COc1ccccc1CNC(=O)C1=NN(c2ccc(C)cc2)C(=O)CN1 | 17.6 |
| O=C(COc1cccc2c1CCC2=O)NCCSc1ccccc1 | 3.02 |

| Compound | Percent Effect [%] |
| --- | --- |
| CS(=O)(=O)N1CCN(CC(O)COc2ccc(F)cc2)CC1 (stereo not given) | 1.99 |
| O=C(c1ccc[nH]1)N1CCCC2(CCN(c3ccsc3)C2=O)C1 (stereo not given) | 3.37 |
| Cc1nn(C)c(C)c1C1COCCN1C(=O)c1cnc(N)c(Cl)c1 (stereo not given) | 0.88 |
| CN(Cc1ccccc1)C(=O)c1nc(S(C)(=O)=O)n2ccccc12 | -4.08 |
| COCC1COCCC12CCN(CCc1ccccc1)CC2 (stereo not given) | -6.15 |
| CCOCCOc1ccccc1C(=O)N1CCCC(c2ncc[nH]2)C1 (stereo not given) | 7.07 |
| COc1ccc(-c2noc(C(=O)NCCN3CCCCC3)n2)cc1OC | -1.25 |
| CC(=O)N(Cc1noc(C2CC2)n1)C1CCN(Cc2ccncc2)C1 (stereo not given) | 1.34 |
| CC1CCN(S(=O)(=O)NCC2CCOc3ccccc3C2)CC1 (stereo not given) | 0.0297 |
| O=C(C1=CCCC1)N1CCC[C@]2(C[C@@H](Oc3ncccc3F)CO2)C1 | 0.0684 |
| CC(C)[C@H](NC(=O)NC1CCS(=O)(=O)C1)C(=O)NCc1cccnc1 (stereo not given in full) | -2.09 |
| Cc1cc(C(F)(F)F)nn1CC(C)C(=O)Nc1ccncc1 (stereo not given) | 2.67 |
| CCSCCNC(=O)C(c1cccc(F)c1)N(C)C (stereo not given) | 0.0558 |
| O=C(NCCN1CCCc2ccccc21)c1scnc1Cl | -4.16 |
| Nc1nccc(N2CCC(Cc3ccccc3Cl)(C(=O)O)CC2)n1 | -0.368 |
| c1coc(CN2Cc3nccn3CC(Cn3cncn3)C2)c1 (stereo not given) | -0.866 |
| O=C(NCCNc1ccccn1)N1CCSCC1 | -5.89 |
| CN1CCN(C[C@@H]2OC[C@H]3CN(Cc4cccc(F)c4)CC[C@H]32)CC1 | -1.14 |
| O=C(NCCCNCC1CNc2ccnn2C1)c1ccccc1 (stereo not given) | 0.0558 |
| CCc1nc(C2CCCN2CCn2cncn2)no1 (stereo not given) | 0.0232 |

What follows are compounds tested against Shiga toxin 2 (Escherichia coli O157:H7) (UniProt P09385+P09386) (assay: E. coli 0.157:H7 Shiga Toxin SOP - stx2 screening assay). Settings: 30 µM.
Format: functional
Parameters: scale not given: direction of the effect not stated beside the values

| Compound | Percent Effect [%] |
| --- | --- |
| CC(C)CNC(=O)Nc1ccc(CN2CCOC2=O)cc1 | -53.2 |
| CN(C)c1cc(C(=O)N2CCN(S(C)(=O)=O)CC2)ccn1 | -36.9 |
| CCc1nc(CN(C)C2CCN(CCNS(=O)(=O)CC)C2)no1 (stereo not given) | -60.5 |
| CN(C(=O)NCc1ccncc1)C1CCN(c2ccccc2)C1=O (stereo not given) | -7.78 |
| FC(F)(F)Cc1noc(CN2CCCC2c2noc(C3CC3)n2)n1 (stereo not given) | 16.4 |
| O=C(c1ccc(C2CCCO2)s1)N1CCN(c2ccccc2F)CC1 (stereo not given) | -30.2 |
| CCC1=N[C@@]2(CC[C@@H]3CN(C(=O)Nc4ccc(F)cc4)C[C@@H]32)C(=O)N1 | 5.29 |
| c1cnn(C2CN(Cc3nc(-c4ccsc4)no3)C2)c1 | 23 |
| CN(C)C(=O)c1ccc2c(c1)N(C)C(CC(=O)NC(C)(C)CO)CO2 (stereo not given) | -25.6 |
| Cc1nnc(NCC2(c3ccccc3)CC2)c(C#N)c1C | 15.4 |
| CCCS(=O)(=O)N1CCC2(CN(c3ccsc3)C(=O)CN2C)C1 (stereo not given) | -8.23 |
| CN(C)C(=O)C1CCCN1CCCNC(=O)c1ccccc1F (stereo not given) | -18.5 |
| Cc1ccoc1C(=O)N1CC[C@H]2O[C@@H](C)C[C@H]2C1 | -17.1 |
| O=C(NC1CC1)c1cc(NC(=O)N2CCCC(O)C2)ccc1Cl (stereo not given) | -38.6 |
| CCCC(C)C(=O)NCc1cn2cc(Br)ccc2n1 (stereo not given) | -63.8 |
| Cc1nccn1-c1nccnc1C1CCN(Cc2ccc(F)cc2)CC1 | -6.1 |
| CC(C)n1ccnc1CN1CCCN(C(=O)c2cc(Cl)c[nH]2)CC1 | -53.1 |
| CCc1cnc2c(c1Nc1ccncc1)c(=O)n(C)c(=O)n2C | -8.05 |
| COc1ccccc1CNC(=O)C1=NN(c2ccc(C)cc2)C(=O)CN1 | 11 |
| O=C(COc1cccc2c1CCC2=O)NCCSc1ccccc1 | -30.6 |

| Compound | Percent Effect [%] |
| --- | --- |
| CS(=O)(=O)N1CCN(CC(O)COc2ccc(F)cc2)CC1 (stereo not given) | 26.7 |
| O=C(c1ccc[nH]1)N1CCCC2(CCN(c3ccsc3)C2=O)C1 (stereo not given) | 3.06 |
| Cc1nn(C)c(C)c1C1COCCN1C(=O)c1cnc(N)c(Cl)c1 (stereo not given) | -23.7 |
| CN(Cc1ccccc1)C(=O)c1nc(S(C)(=O)=O)n2ccccc12 | 20.9 |
| COCC1COCCC12CCN(CCc1ccccc1)CC2 (stereo not given) | 2.07 |
| CCOCCOc1ccccc1C(=O)N1CCCC(c2ncc[nH]2)C1 (stereo not given) | -32.6 |
| COc1ccc(-c2noc(C(=O)NCCN3CCCCC3)n2)cc1OC | -77.4 |
| CC(=O)N(Cc1noc(C2CC2)n1)C1CCN(Cc2ccncc2)C1 (stereo not given) | -5.75 |
| CC1CCN(S(=O)(=O)NCC2CCOc3ccccc3C2)CC1 (stereo not given) | 5.97 |
| O=C(C1=CCCC1)N1CCC[C@]2(C[C@@H](Oc3ncccc3F)CO2)C1 | 7.81 |
| CC(C)[C@H](NC(=O)NC1CCS(=O)(=O)C1)C(=O)NCc1cccnc1 (stereo not given in full) | -28.7 |
| Cc1cc(C(F)(F)F)nn1CC(C)C(=O)Nc1ccncc1 (stereo not given) | -18.1 |
| CCSCCNC(=O)C(c1cccc(F)c1)N(C)C (stereo not given) | 12.8 |
| O=C(NCCN1CCCc2ccccc21)c1scnc1Cl | 0.202 |
| Nc1nccc(N2CCC(Cc3ccccc3Cl)(C(=O)O)CC2)n1 | -4.46 |
| c1coc(CN2Cc3nccn3CC(Cn3cncn3)C2)c1 (stereo not given) | -9.64 |
| O=C(NCCNc1ccccn1)N1CCSCC1 | 16.3 |
| CN1CCN(C[C@@H]2OC[C@H]3CN(Cc4cccc(F)c4)CC[C@H]32)CC1 | 11.3 |
| O=C(NCCCNCC1CNc2ccnn2C1)c1ccccc1 (stereo not given) | -16.8 |
| CCc1nc(C2CCCN2CCn2cncn2)no1 (stereo not given) | -0.231 |

From ChEMBL document CHEMBL3988442, “University of Dundee, Small-Polar-MMV Screening Library” (2021)
